In PubChem BioAssay (NCI):
Where “and” joins values, the source holds several entries; their conditions need not be identical. Equal entries are not always repeated. Compounds without any hit were thinned out: in the full panel of roughly 83,000, 20% have a hit.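 A percent growth of 40 corresponds to 60% growth inhibition; 0 means no net growth; -100 means all cells died. Active threshold: below 10.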 Calls of active or inactive are those of the source.

System: HL-60(TB) leukemia
Assay: NCI-60 one-dose screen, 48 h (100 = growth as untreated, 0 = no growth, -100 = all killed)
Conditions: 10 µM unless noted

Compound	growth
CC(C)(C)n1cc(-c2ccnc(NCCNS(=O)(=O)c3cccc4ccccc34)c2)c(-c2cccc(F)c2)n1	-52.3% (active)
O=C(Nc1cccc(-n2ccc3c(NC(=O)c4ccccc4)nccc32)c1)c1ccc(N2CCOCC2)c(C(F)(F)F)c1	-7.22% (active)
Nc1c(C(=O)Nc2cccc(Br)c2)sc2nc3c(cc12)C(O)CCC3 (stereo not given)	-2.37% (active)
NC1=NC(=O)C(c2ccccc2)(c2ccccc2)S1	97.9% (inactive)
CC[C@@H](C(=O)[C@H](C)[C@H](O)[C@@H](C)[C@H]1O[C@H]([C@@H](CC)C(=O)O)CC[C@H]1C)C1O[C@]2(C=C[C@@H](O)[C@]3(CC[C@@](C)([C@H]4CC[C@](O)(CC)[C@H](C)O4)O3)O2)[C@H](C)C[C@@H]1C (stereo not given in full)	-36.8% (active)
COC(=O)c1ccc2[nH]c(O)c(C(=Nc3ccc(N(C)C(=O)CN4CCN(C)CC4)cc3)c3ccc(C)cc3)c2c1	-55.7% (active)
CCc1ccccc1NC(=O)/C(C#N)=C/c1ccc(OC)cc1	138% (inactive)
COC(=O)CNC(=O)[C@H](Cc1ccccc1)NCc1ccncc1	88.6% (inactive)
CC(C)(C)c1ccc(S(=O)(=O)Oc2ccc3c4c(c(=O)oc3c2)CCCCC4)cc1	52% (inactive)
Cn1cc(-c2csc(-c3c[nH]c4ccc(Br)cc34)n2)c2ccnc(Cl)c21	66.8% (inactive)
CCN1CCC2(CC1)OC(c1ccccc1)C(c1ccccc1)O2 (stereo not given)	103% (inactive)
C=C(C)[C@@H]1CC[C@]2(C(=O)NCC#CCN3CCN(C)CC3)CC[C@]3(C)[C@H](CC[C@@H]4[C@@](C)(CCC#N)[C@H](C(=C)C)CC[C@]43C)[C@@H]12	10.9% (inactive)
O=C1N[C@@H]2NC(=[N+]3CCOCC3)N[C@@H]2N1	98% (inactive)
O=S(=O)(NCCNc1cc(-c2cn(-c3ccccc3)nc2-c2cccc(O)c2)ccn1)c1cccc(F)c1	27.4% (inactive)
Cc1c(C(=O)NCCN2CCOCC2)cn2ncnc(Oc3ccc(NC(=O)Nc4ccc(Cl)c(C(F)(F)F)c4)cc3)c12	-0.946% (active)
CCCCC(=O)Nc1ncc(Cc2ccc(Cl)cc2)s1	66.1% (inactive)
Cc1nc(NC(=O)NC2CCCCC2)sc1C(=O)NN	172% (inactive)
COc1cc(-c2cc(-c3cccs3)c(C#N)c(N3CCOCC3)n2)cc(OC)c1OC	58.9% (inactive)
COc1ccc2c(=O)cc(C(Cl)(Cl)Cl)oc2c1	-32.6% (active)
C/C(Nc1ccc(Cl)c(Cl)c1)=C1\CCOC1=O	96.6% (inactive)

Compound	growth
O=C(COc1ccc(/C=C2\Oc3ccccc3C2=O)cc1)Nc1nc2c(s1)CCCC2	-72.2% (active)
CC1(C)C2CC1C1(/C=N/NC(N)=S)C(C2)C(C#N)(C#N)C1(C#N)C#N (stereo not given)	13.5% (inactive)
O=c1[nH]c2cc(Cl)c(Cl)cc2o1	120% (inactive)
CCCCCn1sc(=O)n(Cc2ccc(CNC(=O)C(C)c3ccc(CC(C)C)cc3)cc2)c1=O (stereo not given)	102% (inactive) and -34.5% (active)
CC(C)(C)OC(=O)N1CCCN(CCNc2nccc(-c3c(-c4cccc(O)c4)nc4sccn34)n2)S1(=O)=O	104% (inactive)
COC1=CC(c2ccc[nH]2)=N/C1=C\c1[nH]c(C)c(C(=O)OCc2ccccc2)c1C	-8.78% (active)
Cc1ccc(C)c2c1sc1nc3nc4sc5ccccc5n4c(=N)c3c(=O)n12	89% (inactive)
Cc1cc(O)c(C(C)C)cc1S(=O)(=O)O (tested in a mixture with another compound)	84.2% (inactive) and -0.846% (active) and 104% (inactive)
CC(=O)Nc1ccc2cc3ccc(NC(C)=O)cc3nc2c1	131% (inactive) and 96.4% (inactive)
C/C(=N\NC(N)=S)c1nc2ccc(Cl)cc2[nH]1	29.5% (inactive)
Cc1cc(C)cc(CCCCCCCCCCCCCCCCCC(=O)O)c1	71% (inactive)
Cc1ccsc1-c1ccc2c(c1)COC2(CCCN(C)C)c1ccc(F)cc1 (stereo not given)	23% (inactive)
COc1ccc(COC=O)cc1	103% (inactive)
C=C(C)[C@@H]1CC[C@]2(C(=O)NCC(=O)OC)CC[C@]3(C)[C@H](CC[C@@H]4[C@@]5(C)Cc6c([nH]c7ccccc67)C(C)(C)[C@@H]5CC[C@]43C)[C@@H]12	64.8% (inactive)
Cc1c[n+](Cc2ccc3ccccc3c2)cn1Cc1ccc2ccccc2c1	-56.3% (active)
Cc1cc(NC(=O)NC(=O)c2ccccc2N(C)C)ccc1Oc1ncc(Br)cn1	-13.6% (active) and 20.7% (inactive)
CC(c1ccccn1)C(C)(O)C(C)c1ccccn1 (stereo not given)	69.8% (inactive)
COc1cccc(O)c1O	73.6% (inactive)
COc1cc(-c2csc(NC(=O)Nc3ccc(Cl)cc3)n2)cc(OC)c1OC	2.62% (active)
CCCCCC(=O)N1c2ccccc2NC2=C(C(=O)CC(c3ccc(OC)c(OC)c3)C2)C1c1ccc(C(F)(F)F)cc1 (stereo not given)	45.4% (inactive)
